Laboratory results as given in PubChem BioAssay (NCI).
Compounds without any hit were thinned out: in the full panel of roughly 79,000, 15% have a hit. Unmarked numbers belong to inactive results. The source made the active and inactive calls. Rule as the data show it: active = growth inhibition above about 70%; inactive = the rest.

Assays:
[1] = NCI Yeast Anticancer Drug Screen. Data for the rad50 strain (AID 155);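 also: 0% = growth of vehicle-only cultures of the same strain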; settings: S. cerevisiae rad50 strain growth inhibition; at 50.0 µM; hits give high values
Summary of the method: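 DNA repair mutant yeast, compound exposure, growth read-out; inhibition is taken relative to vehicle.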

[2] = NCI Yeast Anticancer Drug Screen. Data for the mec2-1 strain (AID 157); settings: S. cerevisiae mec2-1 strain, at 50.0 µM, hits give high values
Summary of the method: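 mec2-1 yeast strain, carrying an alteration in DNA damage repair or cell cycle control, was exposed to compounds; growth inhibition was measured relative to vehicle-treated controls.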

[3] = NCI Yeast Anticancer Drug Screen. Data for the sgs1 mgt1 strain (AID 161);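 also: 0% = growth of cultures given vehicle only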; settings: S. cerevisiae sgs1 mgt1 strain, at 50.0 µM, hits give high values
Summary of the method: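 Compounds are added to genetically altered yeast, and growth is compared with cultures given vehicle alone to give percent inhibition.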

[4] = NCI Yeast Anticancer Drug Screen. Data for the cln2 rad14 strain (AID 165);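 also: 0% = growth equal to vehicle treated cultures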; settings: S. cerevisiae cln2 rad14 strain, at 50.0 µM, hits give high values
Summary of the method: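 Yeast carrying cln2 and rad14 alterations (cell cycle control and DNA damage repair) were exposed to compounds. Growth inhibition was measured against vehicle-treated controls.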

[5] = NCI Yeast Anticancer Drug Screen. Data for the bub3 strain (AID 167); settings: S. cerevisiae bub3 mutant strain, at 50.0 µM, hits give high values
Summary of the method: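 In this screen, a yeast mutant lacking normal mitotic checkpoint function is challenged with compound. Relative growth versus vehicle gives the inhibition value.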

[6] = NCI Yeast Anticancer Drug Screen. Data for the mlh1 rad18 strain (AID 175); settings: S. cerevisiae mlh1 rad18 strain growth inhibition; at 50.0 µM; hits give high values
Summary of the method: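 Growth inhibition of the yeast strain was measured after compound exposure and expressed relative to vehicle-treated controls. The strain carries defined defects in DNA damage repair.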

SMILES	growth inhibition [1]	growth inhibition [2]	growth inhibition [3]	growth inhibition [4]	growth inhibition [5]	growth inhibition [6]
O=C(O)/C1=C/CCC(C(=O)O)CCC1 (configuration not stated)	-4.15%	-1.95%	-7.35%	-44.6%	-12.5%	22.9%
O=S1c2ccccc2N=C(c2ccc3ccccc3c2)CC1c1ccccc1F (configuration not stated)	-1.1%	-2.95%	12.3%	4.45%	2.45%	6.8%
CN(C)C1CS(=O)(=O)OC2=C1CCSc1ccccc12 (configuration not stated)	5.1%	12.1%	11.4%	-84.7%	-5.65%	7.6%
N#CCN1CCOCC1	31.5%	-1.55%	4.45%	15.2%	10.2%	27.1%
O=C(Nc1cccc(C(=O)Nc2ccc3cc(S(=O)(=O)O)cc(S(=O)(=O)O)c3c2)c1)Nc1cccc(C(=O)Nc2ccc3cc(S(=O)(=O)O)cc(S(=O)(=O)O)c3c2)c1	6.8%	34.1%	9.25%	-3%	3.65%	33%
CCCCNS(=O)(=O)c1ccc(C)cc1	-24.6%	-26.4%	-23%	-42.7%	-22%	-21.3%
C/C=C/C(=O)OC/C=C(\C)CCC=C(C)C	-26.4%	-44.9%	-6.7%	-4.3%	-39.7%	-16.7%
O=NNc1nc2ncccc2cc1-c1ccccc1Cl	-7.8%	-6.05%	-5.9%	9.75%	-22.2%	-8.2%
CCOC(=O)CCc1c(C)c2c(O)cc(O)cc2oc1=O	3.25%	-3.5%	-19.5%	8.3%	-42.9%	20.7%
Cc1cn(-c2c(C)c(C)c(-n3c(C)ccc3C)c(C)c2C)cc1C	-3.1%	-5.55%	-6.2%	-15.8%	4.85%	0%
C=CCSC(C)=O	-3.4%	-0.05%	13.9%	7.6%	-7.8%	-6.8%
COc1ccc(C2OCCC(C)O2)cc1OC (configuration not stated)	-14.6%	-12.8%	-19.7%	-48.8%	-33.5%	-14.8%
BrCCC[n+]1ccc2ccccc2c1-c1nccc2ccccc12	50.7%	16.1%	54.2%	33.2%	5.05%	49.5%
CC1(C)OC(=O)C=C([O-])O1.CC1(C)OC(=O)C=C([O-])O1.CC[O-].CC[O-].[Ti+4]	-20.8%	-36.2%	3.6%	-8.95%	-11.7%	-3.15%
Nc1[nH]nc2nc3n(c(=O)c12)CCCCC3	7.1%	19.7%	5.6%	5.55%	-5.75%	-4.15%
Cc1cc(Cl)ccc1N1C(=O)C(=O)C(c2nc3ccccc3s2)/C(=N\NC(=O)c2ccccc2O)C1=O (configuration not stated)	-37.9%	0.45%	-9.8%	10.8%	-15.2%	-14.9%
COC1OCCCO1	-12.6%	11.6%	-6.45%	-6.75%	-0.1%	-12.5%
O=C(CCCN1CCC(O)(c2ccc(Cl)cc2)CC1)c1ccc(N2CCC(O)CC2)cc1	0.8%	-2.05%	-0.65%	-44.6%	4.4%	1.1%
CCOc1cc(/C=N/NC(=O)C(O)C(O)C(O)C(O)CO)ccc1O (configuration not stated)	1.5%	38.6%	27.9%	4.45%	39.8%	30.6%

SMILES	growth inhibition [1]	growth inhibition [2]	growth inhibition [3]	growth inhibition [4]	growth inhibition [5]	growth inhibition [6]
Nc1c(-c2ncc[nH]2)ncn1CC(O)C(O)C(O)CO (configuration not stated)	7.5%	19.6%	12.3%	22.9%	3.2%	17.9%
O=[N+]([O-])c1ccc(S(=O)(=O)N/N=C\c2cc([N+](=O)[O-])ccc2O)cc1	11.8%	-1.4%	11.2%	-35.2%	1.55%	26.6%
Cc1nc2ccccc2c(=O)n1NC(=O)c1ccc([N+](=O)[O-])cc1	-43.4%	-26.4%	-13.5%	-21.4%	-10.8%	-19.1%
N#Cc1c(O)c(-c2ccccc2)c(=O)n2c1[nH]c1ccccc12	-11.7%	-9.9%	-13.6%	14.9%	2.6%	-12.3%
CSC(=S)Nc1nc2ccc(C)cc2s1	21.4%	0.4%	-2.95%	-15%	11.3%	-14.8%
c1ccc(C2=NOCC3(c4ccccc4)OC23)cc1 (configuration not stated)	7.85%	11.8%	20.7%	-14.8%	14.2%	11.3%
O=c1c2ccccc2c2nccn2c2ccccc12	13.8%	3%	19.1%	-9.1%	-0.3%	-5.25%
NC(=O)CN1CC(C2=C(O)CN(CC(N)=O)C2=O)=CC1=O	-23.9%	-8.6%	-10.1%	-43.5%	-6.35%	-9.2%
NC(=O)CNCc1ccccc1	0.3%	-3.75%	12.7%	-52%	0.25%	4.25%
CN(C)c1ccc(C=C2c3ccccc3-c3ccccc32)cc1	-10.8%	-1.35%	7.75%	-80.9%	0.9%	9.1%
CCOC(=O)C1=C(C)N(Cc2ccccc2)C(C)=C(C(=O)OCC)C1c1ccccc1O	20.5%	28.2%	20.1%	17.6%	30.8%	18.6%
COC(=O)C(C(=O)C(=O)Nc1ccccc1C(C)=O)c1nc2ccc(Cl)cc2[nH]c1=O (configuration not stated)	-31.9%	-16.2%	-12.3%	-4.45%	-19.3%	-14.4%
CCCNC(=O)c1cccc(-c2cccc(C(=O)NCCC)c2)c1	30.1%	-10.3%	28.4%	12.3%	25.4%	31.6%
COC1Cc2c(C)c(OC(C)=O)c3cccnc3c2O1 (configuration not stated)	18.6%	-17.4%	10.8%	18.6%	4.25%	5.65%
Cc1ccc(S(=O)(=O)OC2C(CI)OCOC(CI)C2OS(=O)(=O)c2ccc(C)cc2)cc1 (configuration not stated)	-1.05%	-7.3%	-6.3%	-20.4%	-21.6%	-14.8%
OC1CCCCC1OC1CCc2ccccc2C1 (configuration not stated)	19.1%	19.5%	-5.25%	29.9%	50%	33.1%
CC1OC(OC2C(OC3C(OC4CCC5(C)C(CCC6(C)C5CC=C5C7CC(C)(C)CCC7(C(=O)O)CCC56C)C4(C)C)OCC(O)C3O)OC(CO)C(O)C2O)C(O)C(O)C1O (configuration not stated)	92.8% (active)	94.4% (active)	94.3% (active)	92.3% (active)	93.8% (active)	93.8% (active)
CSc1ccc(NC(=O)SCc2ccccc2)cc1	-3.5%	5.15%	1%	-2.7%	15.9%	8.55%
